Results filed as inconclusive are left out. Activity calls are given as the source filed them. Unless noted, calls come from the whole dose curve; as a rule, active = well fitted curve in the direction sought with a large enough effect in the repeat runs; inconclusive = weak or mixed curves; inactive = no such curve, though single readings can be large; an effect the other way counts as inactive or inconclusive.

The values below come from PubChem BioAssay (Tox21).

Assay [1] is described as follows: qHTS assay to identify small molecule agonists of the RXR signaling pathway - cell viability counter screen (AID 1159529). Note: series mostly up to about 77 µM; nearly all actives have a fitted effect of over 50% in size. The method in brief: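 RXR-alpha-UAS-bla HEK 293T cells in medium with 2% charcoal-stripped FBS were pre-incubated 5 hr, then compound-treated 16 hr at 37 C. Viability was read by CellTiter-Glo luminescence in the same wells as the beta-lactamase assay, with tetraoctyl ammonium bromide as positive control.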
(In general: Quantitative high-throughput screening tests each substance at several concentrations.)

A short description of assay [2]: qHTS assay to identify small molecule antagonists of the retinoid acid receptor (RAR) signaling pathway - cell viability counter screen (AID 1159551). Note: nearly all actives have a fitted effect of over 35% in size. The method in brief:
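Luminescent ATP quantitation (CellTiter-Glo) gave cell viability in C3RL4 cells exposed to test chemicals for 6 h at 37 C alongside 1 uM final retinol.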

Assay [3] in a line: qHTS assay to identify small molecule agonists of the retinoic acid receptor (RAR) signaling pathway (AID 1159553). In short, it runs like this:
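Luminescence from a RARE-driven luciferase reporter in C3RL4 cells served as the read-out, measured after 30 min with detection reagent at room temperature. Compounds in DMSO were applied for 6 hr at 37 C following overnight seeding.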

Assay [4] can be described thus: qHTS assay to identify small molecule antagonists of the estrogen related receptor (ERR) signaling pathway from Tox21 library - cell viability counter screen (AID 1224834). Note: nearly all actives have a fitted effect of over 30% in size. Note: potency is the fitted concentration of half-maximal effect. In short, it runs like this: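 Fluorescence from CellTiter-Fluor gives the viability read-out, taken 30 min after reagent addition. Before that, ERR cells seeded 6 h earlier were incubated with compounds for 17.5 h at 37 C.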

Assay [5] has as its target Luciferin 4-monooxygenase (Photinus pyralis) (UniProt P08659). In words: qHTS assay to identify small molecule inhibitors of firefly luciferase (AID 1224835). Note: series mostly up to about 120 µM; nearly all actives have a fitted effect of over 25% in size. The method in brief: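 Biochemical qHTS: compounds run as interplate titrations against purified firefly enzyme, with D-luciferin and ATP each at its KM concentration. Light output recorded by CCD imaging.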
A short description of assay [6]: qHTS assay to identify small molecule antagonists of the constitutive androstane receptor (CAR) signaling pathway - cell viability counter screen (AID 1224837). Note: series mostly up to about 92 µM; nearly all actives have a fitted effect of over 45% in size. The method in brief: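 HepG2-CYP2B6-hCAR cells, 2500/well, 4 hr pre-incubation; compound titration, 15 conc.; CITCO 50 nM final; 23 hr, 37 C/5% CO2; CellTiter-Fluor, fluorescence intensity.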
Assay [7] addresses Nuclear receptor subfamily 1 group I member 3 (Homo sapiens) (UniProt Q14994). As to the kind of experiment: qHTS assay to identify small molecule agonists of the constitutive androstane receptor (CAR) signaling pathway (AID 1224839). Note: nearly all actives have a fitted effect of over 15% in size. Note: potency is the fitted concentration of half-maximal effect. In short, it runs like this: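 HepG2 cells stably co-transfected with hCAR and a CYP2B6-2.2kb luciferase reporter; compounds at 15 concentrations with 0.75 uM PK11195 present. After 24 hr at 37 C, luciferase read by ONE-Glo luminescence.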

The target of assay [8] is Thyrotropin receptor (Homo sapiens) (UniProt P16473). In words: qHTS assay to identify small molecule agonists of the thyroid stimulating hormone receptor (TSHR) signaling pathway (AID 1224843; calls by dose curve; note: nearly all actives have a fitted effect of over 45% in size). In short, it runs like this:
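TSHR-HEK293 cells in agonist mode, 30 min room-temperature step, then cAMP measured by competitive HTRF (cAMP-d2 with anti-cAMP cryptate) after 1 h at room temperature. Tested at 15 concentrations in triplicate.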

A short description of assay [9]: qHTS assay to identify small molecule antagonists of the estrogen related receptor (ERR) signaling pathway - cell viability counter screen (AID 1224818).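 Note: series mostly up to about 46 µM; viability measured after 17.5 h of compound exposure.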 The method in brief:
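Multiplexed counter screen to separate cytotoxic compounds from true ERR modulators. ERR cells received DMSO-dissolved compounds after a 6 h pre-incubation, were exposed 17.5 h at 37 C, then assayed with CellTiter-Fluor fluorescence.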

The nature of assay [10]: qHTS assay to identify small molecule antagonists of the estrogen related receptor signaling pathway with the pleiotropic PPARgamma coactivator (PGC) cell viability counter screen (AID 1224822; note: series mostly up to about 46 µM). In short, it runs like this:
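Cells: PGC/ERR, 2,000/well, 1536-well format. Pre-incubation 6 h, 37 C/5% CO2. Compound exposure 17.5 h, 37 C. Detection: CellTiter-Fluor, 30 min, fluorescence.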

The nature of assay [11]: qHTS assay to identify small molecule agonists of the constitutive androstane receptor (CAR) signaling pathway - cell viability counter screen (AID 1224836). Note: series mostly up to about 92 µM; nearly all actives have a fitted effect of over 45% in size. In short, it runs like this:
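HepG2 cells stably carrying hCAR and a CYP2B6-2.2kb reporter; 15-concentration compounds plus PK11195 (final 0.75 uM), 23 hr at 37 C/5% CO2. Viability read by CellTiter-Fluor fluorescence.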

The target in assay [12] is Nuclear receptor subfamily 1 group I member 3 (Homo sapiens) (UniProt Q14994). In words: qHTS assay to identify small molecule antagonists of the constitutive androstane receptor (CAR) signaling pathway (AID 1224838).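 Note: HepG2 cells stably expressing hCAR with CYP2B6 luciferase reporter stimulated by CITCO; nearly all actives have a fitted effect of over 40% in size.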 In short, it runs like this:
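HepG2-CYP2B6-hCAR cells; 4 h pre-incubation; cpd (15 conc) + CITCO 50 nM final; 24 h, 37 C/5% CO2; ONE-Glo, luminescence.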

Assay [13] can be described thus: qHTS assay to identify small molecule antagonists of the estrogen related receptor signaling pathway with the pleiotropic PPARgamma coactivator (PGC) from Tox21 10K library - cell viability counter screen (AID 1224840; active = well fitted cell-killing curve with a large enough effect in the repeat runs, not every such curve was filed as active; note: nearly all actives have a fitted effect of over 40% in size). The method in brief:
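PGC/ERR cells, 2,000/well; 6 h pre-incubation 37 C/5% CO2; cpd in DMSO via pin tool; 17.5 h 37 C; CellTiter-Fluor, 30 min; fluorescence.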

Assay [14] in a line: qHTS assay to identify small molecule agonists of the hypoxia (HIF-1) signaling pathway - cell viability counter screen (AID 1224844; calls by dose curve; note: nearly all actives have a fitted effect of over 50% in size). The method in brief: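 ME-180 HRE-bla cells, 2,000/well, 0.5% dialyzed FBS; 5 hr settle, 17 hr compound at 37C/5% CO2; CCF4-AM reporter read first, then CellTiter-Glo luminescence after 30 min RT.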
Assay [15] can be described thus: qHTS assay to identify small molecule antagonists of the estrogen related receptor signaling pathway with the pleiotropic PPARgamma coactivator (PGC) from Tox21 10K library (AID 1224841; call rule not given here; note: series mostly up to about 92 µM; actives are mostly falling curves and most rising ones were filed inactive; nearly all actives have a fitted effect of over 50% in size). The method in brief: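 PGC/ERR cell line, 2,000 cells/well; 6 h pre-incubation 37 C/5% CO2; compounds (DMSO) pinned in; 18 h, 37 C; One-Glo, 30 min RT; luminescence.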
Assay [16] is described as follows: qHTS assay to identify small molecule agonists of the estrogen related receptor signaling pathway with the pleiotropic PPARgamma coactivator (PGC) from Tox21 10K library (AID 1224842). Note: nearly all actives have a fitted effect of over 15% in size. In short, it runs like this: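 PGC/ERR reporter cell line, 2,000 cells per well, incubated 6 h at 37 C before 23 nL compound in DMSO was added. After 18 h at 37 C, One-Glo luminescence read following 30 min at room temperature.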

Assay [17] is described as follows: qHTS assay to identify small molecule antagonists of the retinoic acid receptor (RAR) signaling pathway (AID 1159552; note: nearly all actives have a fitted effect of over 50% in size). The method in brief: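 Retinol signaling pathway inhibitors screened in C3RL4 RARE-luciferase reporter cells seeded overnight at 37 C, then compounds added with 1 uM (final) retinol as pathway substrate. After 6 hr at 37 C, luciferase luminescence read after 30 min at room temperature.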

Sequence of Nuclear receptor subfamily 1 group I member 3 (Homo sapiens) (Q14994 whole entry, looked up): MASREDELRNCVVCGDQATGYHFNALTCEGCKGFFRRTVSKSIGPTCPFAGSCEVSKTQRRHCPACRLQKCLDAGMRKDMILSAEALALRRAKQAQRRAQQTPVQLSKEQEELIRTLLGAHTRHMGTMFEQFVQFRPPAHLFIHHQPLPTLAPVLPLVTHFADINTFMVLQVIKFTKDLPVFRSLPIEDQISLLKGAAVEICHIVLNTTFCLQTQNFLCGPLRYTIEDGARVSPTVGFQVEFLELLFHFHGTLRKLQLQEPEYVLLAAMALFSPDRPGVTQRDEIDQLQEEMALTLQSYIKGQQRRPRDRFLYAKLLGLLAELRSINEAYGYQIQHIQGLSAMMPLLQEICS
Sequence of Luciferin 4-monooxygenase (Photinus pyralis) (P08659 whole entry, looked up): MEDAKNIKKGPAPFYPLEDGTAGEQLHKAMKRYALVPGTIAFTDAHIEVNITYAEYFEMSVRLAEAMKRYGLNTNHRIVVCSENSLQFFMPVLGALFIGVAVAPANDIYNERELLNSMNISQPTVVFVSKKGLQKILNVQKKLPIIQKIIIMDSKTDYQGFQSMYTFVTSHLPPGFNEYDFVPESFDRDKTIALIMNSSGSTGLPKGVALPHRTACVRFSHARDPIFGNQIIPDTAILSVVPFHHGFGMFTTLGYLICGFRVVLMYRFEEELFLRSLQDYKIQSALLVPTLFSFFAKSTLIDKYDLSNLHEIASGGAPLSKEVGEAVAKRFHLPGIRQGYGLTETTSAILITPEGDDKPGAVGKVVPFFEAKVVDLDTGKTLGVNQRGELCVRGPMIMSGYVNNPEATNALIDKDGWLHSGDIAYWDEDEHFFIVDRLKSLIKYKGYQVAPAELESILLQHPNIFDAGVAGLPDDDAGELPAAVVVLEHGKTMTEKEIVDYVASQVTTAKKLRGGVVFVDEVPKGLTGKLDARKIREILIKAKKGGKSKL
Sequence of Thyrotropin receptor (Homo sapiens) (P16473 whole entry, looked up): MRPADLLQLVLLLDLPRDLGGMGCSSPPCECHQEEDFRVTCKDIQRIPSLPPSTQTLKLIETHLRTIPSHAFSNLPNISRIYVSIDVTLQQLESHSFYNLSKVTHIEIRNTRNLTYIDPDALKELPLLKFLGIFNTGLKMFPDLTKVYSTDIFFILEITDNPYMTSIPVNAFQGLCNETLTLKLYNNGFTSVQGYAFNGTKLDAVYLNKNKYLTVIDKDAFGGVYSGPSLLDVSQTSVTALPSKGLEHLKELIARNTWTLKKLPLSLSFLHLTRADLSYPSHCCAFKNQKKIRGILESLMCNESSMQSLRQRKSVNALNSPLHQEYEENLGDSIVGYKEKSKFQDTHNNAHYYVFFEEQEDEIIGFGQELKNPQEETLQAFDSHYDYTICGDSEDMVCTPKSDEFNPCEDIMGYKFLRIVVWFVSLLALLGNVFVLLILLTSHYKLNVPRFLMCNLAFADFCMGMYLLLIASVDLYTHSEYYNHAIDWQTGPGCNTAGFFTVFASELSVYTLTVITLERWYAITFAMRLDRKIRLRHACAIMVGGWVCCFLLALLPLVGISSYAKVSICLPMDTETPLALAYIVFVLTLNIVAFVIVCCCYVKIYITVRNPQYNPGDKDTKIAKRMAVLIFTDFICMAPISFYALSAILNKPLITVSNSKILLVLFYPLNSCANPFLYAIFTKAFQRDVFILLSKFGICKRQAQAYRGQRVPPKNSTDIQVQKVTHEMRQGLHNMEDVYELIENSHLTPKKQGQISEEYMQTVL

As to `CC1=C(C(=O)Nc2ccccc2)S(=O)(=O)CCO1`, the Potency result in assay [1], in [2], in assay [3], in assay [5], in assay [6] and in assay [7] was “inactive” in each case. In addition, in assay [8], the Potency result was “inactive”. In addition, the Potency in assay [4] is 61.1 µM (active).

Turning to `COC(=O)C1=CCCN(C)C1`, the Potency result in assay [1], in [2], in assay [4], in [5], in [11] and in [6] was “inactive” in each case. Also, the Potency entry in assay [12], in [13] and in assay [8] was “inactive” throughout. Besides, the molecule was called inactive in assay [9] and in [10].

As to `ClC(Cl)C(Cl)Cl`, the Potency entry in assay [1], in assay [2], in assay [3], in [4], in assay [5] and in [11] was “inactive” throughout. Besides, the Potency entry in assay [6], in [12], in assay [13] and in assay [14] was “inactive” throughout.

In the case of `ClC(Cl)Br`, the Potency entry in assay [1], in assay [2], in [3], in assay [4], in [5] and in [11] was “inactive” in each case. In addition, the Potency entry in [6], in assay [12], in assay [13] and in [8] was “inactive” each time.

In the case of `COC(=O)c1c(C(F)F)nc(C(F)(F)F)c(C2=NCCS2)c1CC(C)C`, the Potency entry in assay [1], in assay [2], in assay [3], in [4], in assay [5] and in [11] was “inactive” throughout. In addition, the Potency result in assay [6], in [12], in assay [13], in assay [15], in assay [8] and in assay [14] was “inactive” each time. Moreover, the outcome in assay [16] was inactive.

Consider `C=C(C)[C@@H]1CC=C(C=O)CC1`, for which the Potency result in assay [1], in assay [2], in [17], in assay [4], in assay [5] and in assay [11] was “inactive” each time. Also, the Potency result in [6], in assay [13], in [15] and in assay [8] was “inactive” in each case. Moreover, the molecule was classed as inactive in [16].

Take `CCCSP(=O)(OCC)Oc1ccc(Br)cc1Cl` (stereo not given): the Potency entry in assay [1], in [2], in assay [3], in [4], in [5] and in assay [11] was “inactive” in each case. Besides, the Potency entry in assay [6], in [12], in assay [13] and in assay [8] was “inactive” in each case. Moreover, the Potency in assay [7] was 13.3 µM (active).

On to `Oc1c(Cl)cccc1Cl`, for which the Potency result in assay [1], in assay [2], in [17], in assay [4], in assay [5] and in assay [11] was “inactive” each time. The Potency result in assay [6], in assay [7], in [13], in [8] and in assay [14] was “inactive” throughout.

As for `CCOP(=S)(OCC)SCSc1ccc(Cl)cc1`, the Potency result in assay [1], in assay [2], in assay [3], in [4], in assay [5] and in assay [11] was “inactive” each time. Besides, the Potency result in assay [6] and in [13] was “inactive” in each case.

Take `Nc1cnn(-c2ccccc2)c(=O)c1Cl`: the Potency entry in assay [1], in assay [2], in assay [4], in assay [5], in [11] and in assay [6] was “inactive” throughout. The Potency result in [12], in assay [7], in assay [13], in assay [8] and in assay [14] was “inactive” each time.

For `CCC1(c2ccccc2)C(=O)N=C(O)NC1=O` (stereo not given), the Potency result in assay [1], in assay [2], in assay [4], in assay [5], in [11] and in [6] was “inactive” each time. The Potency result in assay [12], in assay [7], in [13] and in assay [8] was “inactive” in each case.

On to `O=S(=O)(O)C(F)(F)C(F)(F)C(F)(F)C(F)(F)C(F)(F)C(F)(F)F`, for which the Potency entry in assay [1], in assay [2], in [4], in [5], in assay [11] and in [6] was “inactive” throughout. Also, the Potency result in assay [12], in assay [7], in [13], in [8] and in [14] was “inactive” in each case.
